# According to PubChem BioAssay (NCI):
# The panel holds about 83,000 compounds, 20% with a hit somewhere; the sample as a whole holds those more often.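 Plates (96-well) were seeded with cells, treated with compound at one concentration, and incubated for 48 hours before percent growth was determined.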 A number with no mark means an inactive call. Active and inactive are the calls of the source. How the source made its calls: active means growth percent below 10; inactive means the rest.
# Assays:
# Assay in all cases: NCI-60 one-dose screen, 48 h (100 = growth as untreated, 0 = no growth, -100 = all killed)
# [1] = test system: DU-145 prostate; conditions: 10 µM unless noted
# [2] = test system: K-562 leukemia; conditions: 10 µM unless noted
# [3] = test system: MALME-3M melanoma; conditions: 10 µM unless noted
# [4] = test system: MDA-MB-231 breast; conditions: 10 µM unless noted
# [5] = test system: RXF 393 renal; conditions: 10 µM unless noted
# [6] = test system: SF-268 CNS; conditions: 10 µM unless noted
# [7] = test system: SF-295 CNS; conditions: 10 µM unless noted
# [8] = test system: SF-539 CNS; conditions: 10 µM unless noted
# [9] = test system: UACC-257 melanoma; conditions: 10 µM
# [10] = test system: M14 melanoma; conditions: 10 µM unless noted
# [11] = test system: HCT-15 colon; conditions: 10 µM unless noted
# [12] = test system: HT29 colon; conditions: 10 µM unless noted
# [13] = test system: SNB-19 CNS; conditions: 10 µM unless noted
# [14] = test system: U251 CNS; conditions: 10 µM unless noted
# [15] = test system: PC-3 prostate; conditions: 10 µM unless noted
# [16] = test system: SK-MEL-5 melanoma; conditions: 10 µM unless noted
# [17] = test system: UACC-62 melanoma; conditions: 10 µM unless noted
# [18] = test system: LOX IMVI melanoma; conditions: 10 µM unless noted
# [19] = test system: SK-MEL-28 melanoma; conditions: 10 µM unless noted
# [20] = test system: SNB-75 CNS; conditions: 10 µM unless noted
Structure (SMILES),growth [1],growth [2],growth [3],growth [4],growth [5],growth [6],growth [7],growth [8],growth [9],growth [10],growth [11],growth [12],growth [13],growth [14],growth [15],growth [16],growth [17],growth [18],growth [19],growth [20]
COc1cc(Cn2c(SCC(=O)Nc3ccc(Cl)cc3)nc3ccccc3c2=O)cc(OC)c1OC,66.5%,45.7%,9.48% (active),49.3%,19.1%,46.5%,62.2%,-14% (active),73.8%,74.9%,72.8%,87.4%,63.9%,75.4%,65.9%,49.8%,63.3%,56.1%,83.7%,
O=c1[nH]c2ccccc2cc1-c1nnc(Cc2ccccc2)o1,71.1%,30.8%,55.8%,79.6%,76.1%,78.4%,99.7%,80.8%,80%,65.8%,49%,57.9%,86%,72.4%,65.5%,56.8%,47.9%,35%,101%,
CC(C)[C@H](CO)Nc1nc(Nc2ccc(C(=O)NCCNS(=O)(=O)c3cccc4c(N(C)C)cccc34)c(Cl)c2)c2ncn(C(C)C)c2n1,29%,10.9%,51.2%,7.36% (active),-57.1% (active),0.765% (active),-16.5% (active),-50.2% (active),3.15% (active),23.5%,51.9%,9.2% (active),24.6%,,17%,12.1%,22.2%,-3.44% (active),15.7%,10.6%
CC(C)C[C@H](NC(=O)Cn1ccc(NCc2ccccc2)cc1=O)B(O)O,36.6%,15.6%,-21.2% (active),28%,-51.7% (active),3.08% (active),28.4%,-29.4% (active),-3% (active),-17% (active),23.5%,-15.2% (active),42.2%,,,-9.84% (active),4% (active),-65.5% (active),27.4%,56.9%
O=C(Cc1n[nH]c(=O)c2ccccc12)OCc1c(Cl)cccc1Cl,130%,46.4%,100%,72.9%,52.5%,60.9%,55.1%,94.9%,,97.4%,43.6%,51.4%,105%,54%,80.5%,56.9%,70.4%,47.1%,112%,90%
O=C1CCC(=O)N1Cc1ccccc1,105%,108%,110%,98%,87%,94.7%,102%,105%,,94.7%,99.9%,101%,110%,101%,100%,102%,104%,90.5%,101%,80.4%
O=C1C2=C(C(=O)c3c(O)ccc(O)c31)N(c1cccnc1)Cc1ccccc1O2,-96.6% (active),-9.44% (active),-80.5% (active),-68.9% (active),-78.8% (active),1.4% (active),37.9%,-56.1% (active),,-78% (active),-32.8% (active),-60.4% (active),5.25% (active),2.04% (active),-31.7% (active),11.4%,-76.5% (active),-64.6% (active),-72% (active),22.1%
CC(C)(C)OC(=O)N[C@@H](Cc1ccccc1)C(=O)N(Cc1ccccc1)C1(C(=O)NCc2ccccc2)CCN(Cc2ccccc2)CC1,75.6%,11%,25.6%,22.9%,61.9%,58.5%,39.2%,47.2%,24.2%,40.2%,36.1%,23.9%,31.6%,33.8%,1.58% (active),24.3%,26%,39%,69.9%,
C=CCN=C1NC(=O)/C(=C/c2cc(C(C)(C)C)c(O)c(C(C)(C)C)c2)S1,84%,30.8%,75.4%,86.8%,62.4%,82%,69.3%,87.6%,93%,52.4%,42.1%,26.9%,83.6%,77%,62.4%,49.3%,63.8%,70.8%,73.3%,
O=C1c2ccccc2C(=O)c2c1oc1oc3c(c(=O)c21)c(=O)n(-c1ccccc1)c1ccccc31,94.4%,26.8%,42%,97.3%,-14.1% (active),34.3%,18.4%,-5.45% (active),101%,44.7%,66.6%,84.2%,27.9%,21.1%,,17.7%,13.2%,43%,39.4%,
O=S(=O)(NCCCNc1cc(-c2cn(-c3ccccc3)nc2-c2cccc(O)c2)ccn1)c1ccc(C(F)(F)F)cc1,60.8%,3.42% (active),22.7%,4.73% (active),24.7%,44.1%,-3.81% (active),36.7%,,23.5%,5.17% (active),2.83% (active),51.4%,36.8%,13.7%,8.74% (active),27.4%,27.4%,21.7%,31.5%
Cc1cc(C)c(S(=O)(=O)N2CCN(c3cc4c(cc3F)c(=O)c(C(=O)O)cn4C3CC3)CC2)c(C)c1,71.4%,63.5%,59.7%,84.6%,51.3%,56.7%,33.3%,46.5%,86.9%,63.5%,55.1%,28.3%,66.3%,,67.9%,54.9%,76.6%,29.6%,69.1%,36.6%
CCN(CC)CCC(=O)c1cccc2ccccc12,108%,89.6%,98.6%,94.8%,102%,109%,101%,92.4%,,111%,102%,110%,102%,104%,95.3%,114%,97%,94.3%,111%,101%
O=C(O)c1cn(C2CC2)c2cc(N3CCN(S(=O)(=O)c4ccc(Cl)c(Cl)c4)CC3)c(F)cc2c1=O,17.2%,16.9%,-1.09% (active),36.6%,29.1%,19.6%,-7.27% (active),11.4%,8.87% (active),18.5%,6.24% (active),0.259% (active),24.7%,12.4%,16.2%,2.06% (active),29.6%,1.21% (active),48.5%,
Cc1ccc(S(=O)(=O)NCCCNc2nccc(-c3c(-c4ccccc4)nc4sccn34)n2)cc1,26.2%,15.9%,99.3%,18.3%,65%,38.6%,65.2%,82.5%,106%,30.5%,47%,18.5%,75.4%,,,45%,36.5%,32.6%,78.5%,48.4%
COc1ccc2c(c1)C(C)Cc1c(N(C)C)ncnc1N2C (configuration not stated),53.5%,15.1%,56.4%,54.3%,49%,46.1%,9.16% (active),6.17% (active),,25.5%,23.7%,11.6%,40.5%,28%,26.4%,19.4%,27.6%,42.4%,59.3%,14.3%
COc1ccc(/C(=N\O)c2cc(OC)c(OC)c(OC)c2)c(OC)c1N,15.3%,7.11% (active),48.9%,36.9%,16.8%,42.1%,-9.97% (active),-35.2% (active),,7.17% (active),11.3%,4.28% (active),32.8%,18.3%,20.9%,11.3%,30%,42.5%,59.3%,-8.55% (active)
COc1cc(C2CC(c3c(C)[n+]([O-])c4ccccc4[n+]3[O-])=NN2)cc(OC)c1OC (configuration not stated),112%,106%,112%,104%,-20.2% (active),112%,103%,124%,,101%,97.3%,120%,101%,99.6%,102%,96%,105%,98%,116%,99.4%
NC(=O)c1cccc(N2Cc3ccccc3OC3=C2C(=O)c2c(O)ccc(O)c2C3=O)c1,-96.4% (active),-19.8% (active),-82% (active),-81.9% (active),-73.1% (active),-11.4% (active),45.4%,-49.3% (active),,-81% (active),-49.7% (active),-55.8% (active),1% (active),-7.38% (active),-44.5% (active),-7.12% (active),-86.1% (active),-63.5% (active),-85.6% (active),6.48% (active)
CSc1ccccc1C#C/C=C\C#Cc1ccccc1N1CCCC1=O,85.7%,14.7%,50%,51%,52.9%,56.6%,65.3%,55.1%,,64.5%,37.6%,24.1%,88.5%,34.3%,46.2%,22.2%,34.4%,30.8%,50.1%,47%
O=C1NCC(c2cc3ccccc3[nH]c2=O)Nc2ccccc21 (configuration not stated),111%,90.2%,96.8%,97.9%,90.7%,99.9%,106%,96.5%,,101%,106%,98.3%,102%,102%,93.2%,97.2%,98.3%,98.5%,103%,99.6%
O=S(=O)(NCCCNc1cc(-c2cn(-c3ccccc3)nc2-c2cccc(O)c2)ccn1)c1ccc(Cl)cc1,39.9%,-8.45% (active),-19.3% (active),-17.3% (active),14.9%,30.6%,-47.9% (active),21.6%,,8.6% (active),-5.43% (active),-32.7% (active),43.8%,13.8%,1.79% (active),-19.5% (active),17.1%,3.96% (active),-27.5% (active),20.3%
COc1ccc2c(c1)C=CC(C#N)N2C(=O)c1ccccc1 (configuration not stated),3.08% (active),7.66% (active),66.8%,25.4%,30.4%,34%,-1.96% (active),-21.2% (active),,15.9%,9.74% (active),5.77% (active),43.8%,28.6%,19%,-6.27% (active),26.3%,20%,58.9%,-14.7% (active)
O=[N+]([O-])c1c(S(=O)(=O)O)cc2cc(S(=O)(=O)O)ccc2c1[N+](=O)[O-],107%,95.7%,91%,99.7%,109%,99.5%,105%,98.4%,,99.8%,101%,103%,108%,100%,100%,100%,97%,94.3%,103%,98.1%
COc1ncc(-c2ccc3ncnc(Nc4cccc(Cl)c4)c3c2)cc1N(S(C)(=O)=O)S(C)(=O)=O,54.8%,94.2%,44.8%,67.3%,68.8%,73.2%,76%,76.2%,,73.7%,54.9%,53%,72.8%,82.1%,52.1%,73.6%,58.1%,63.7%,72.8%,41.1%
